From PubChem BioAssay (NCI)
“And” between values parts separate entries of the source, which are not always exact repeats. Equal values may be shown once. Compounds without any hit were thinned out: in the full panel of roughly 83,000, 20% have a hit.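 Single-dose data. Exposure time 48 hours. Values below 10 considered active.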 The source made the active and inactive calls.

Columns and labels:
Experiment in all cases: NCI-60 one-dose screen, 48 h (100 = growth as untreated, 0 = no growth, -100 = all killed)
Details in all cases: 10 µM unless noted
NCI-H23 lung = tested on: NCI-H23 lung
NCI-H226 lung = tested on: NCI-H226 lung
NCI-H322M lung = tested on: NCI-H322M lung
HOP-62 NSCLC = tested on: HOP-62 NSCLC
NCI-H460 lung = tested on: NCI-H460 lung
HOP-92 NSCLC = tested on: HOP-92 NSCLC
NCI-H522 lung = tested on: NCI-H522 lung
A549/ATCC NSCLC = tested on: A549/ATCC NSCLC
786-0 renal = tested on: 786-0 renal
DU-145 prostate = tested on: DU-145 prostate
K-562 leukemia = tested on: K-562 leukemia
MALME-3M melanoma = tested on: MALME-3M melanoma
MDA-MB-231 breast = tested on: MDA-MB-231 breast
RXF 393 renal = tested on: RXF 393 renal
SF-268 CNS = tested on: SF-268 CNS
SF-295 CNS = tested on: SF-295 CNS
SF-539 CNS = tested on: SF-539 CNS
UACC-257 melanoma = tested on: UACC-257 melanoma
M14 melanoma = tested on: M14 melanoma
COLO 205 colon = tested on: COLO 205 colon

Measured: growth

Oc1c(Br)c(Br)c(O)c(Br)c1Br
inactive: NCI-H23 lung 92.5% | NCI-H226 lung 113% | NCI-H322M lung 105% | HOP-62 NSCLC 146% | NCI-H460 lung 120% | HOP-92 NSCLC 142% | A549/ATCC NSCLC 118% | 786-0 renal 111% | DU-145 prostate 112% | MALME-3M melanoma 56.5% | MDA-MB-231 breast 116% | RXF 393 renal 12.5% | SF-268 CNS 108% | SF-295 CNS 107% | SF-539 CNS 119% | UACC-257 melanoma 117% | M14 melanoma 110%
active: NCI-H522 lung -88% | K-562 leukemia 7.81%

Oc1c(Cl)cc(Cl)c2cccnc12
inactive: NCI-H23 lung 64.6% and 49.1% | NCI-H226 lung 81% and 71.6% | NCI-H322M lung 63.2% and 72.1% | HOP-62 NSCLC 49.7% and 71.2% | NCI-H460 lung 24.7% and 27.4% | HOP-92 NSCLC 49.7% | NCI-H522 lung 65.2% and 71.8% | A549/ATCC NSCLC 30.6% | 786-0 renal 69.1% and 74% | DU-145 prostate 85.5% and 71.2% | K-562 leukemia 24.4% and 29% | MALME-3M melanoma 74.1% and 91.3% | MDA-MB-231 breast 95.1% and 48.3% | RXF 393 renal 67.1% | SF-268 CNS 66.4% and 54% | SF-295 CNS 30.3% and 12.3% | SF-539 CNS 68.7% and 34.3% | UACC-257 melanoma 82.4% | M14 melanoma 63.7% and 53%

COC(=O)[C@@]12OC[C@]34[C@H]([C@@H](O)[C@@H]1O)[C@@]1(C)[C@H](O)C(=O)C=C(C)[C@@H]1C[C@H]3OC(=O)C(OC(C)=O)[C@@H]24 (some centres not stated)
active: NCI-H23 lung -48.7% | NCI-H226 lung -65.4% | NCI-H322M lung -28.9% | HOP-62 NSCLC -30.7% | HOP-92 NSCLC -44.2% | NCI-H522 lung -60.1% | A549/ATCC NSCLC -19.4% | 786-0 renal -38.9% | COLO 205 colon -64.3% | DU-145 prostate -64.4% | K-562 leukemia -60% | MALME-3M melanoma -70.1% | MDA-MB-231 breast -39.5% | RXF 393 renal -63.6% | SF-268 CNS -31.2% | SF-295 CNS -53.9% | SF-539 CNS -36.7% | UACC-257 melanoma -54.4% | M14 melanoma -84.9%

C/C=C1\SC(=S)NC1=O
inactive: NCI-H23 lung 98.5% | NCI-H226 lung 103% | NCI-H322M lung 108% | HOP-62 NSCLC 100% | NCI-H460 lung 107% | HOP-92 NSCLC 94.2% | NCI-H522 lung 103% | A549/ATCC NSCLC 99.7% | 786-0 renal 97.8% | DU-145 prostate 110% | K-562 leukemia 117% | MALME-3M melanoma 92.9% | MDA-MB-231 breast 96.9% | RXF 393 renal 114% | SF-268 CNS 103% | SF-295 CNS 102% | SF-539 CNS 93.9% | UACC-257 melanoma 95% | M14 melanoma 97.5%

N#CSCc1ccc(Cl)c(CSC#N)c1
inactive: NCI-H23 lung 40.4% | NCI-H226 lung 74.2% | NCI-H322M lung 98.7% | HOP-62 NSCLC 74% | NCI-H522 lung 13.7% | A549/ATCC NSCLC 35.5% | 786-0 renal 32.1% | DU-145 prostate 16.4% | K-562 leukemia 15.2% | MALME-3M melanoma 63.7% | MDA-MB-231 breast 45.4% | SF-268 CNS 36.4% | SF-295 CNS 70.7% | SF-539 CNS 15.2% | UACC-257 melanoma 83.1%
active: HOP-92 NSCLC -4.43% | RXF 393 renal 5.61% | M14 melanoma 9.39%

CC(=Nc1ccc(N(C)C)cc1)c1ccccc1
inactive: NCI-H23 lung 66.4% | NCI-H226 lung 59.3% | NCI-H322M lung 66.5% | HOP-62 NSCLC 54.2% | HOP-92 NSCLC 30.8% | NCI-H522 lung 64.7% | A549/ATCC NSCLC 45.2% | 786-0 renal 74.5% | COLO 205 colon 13.2% | DU-145 prostate 46.9% | K-562 leukemia 22.5% | MALME-3M melanoma 85.5% | MDA-MB-231 breast 66.5% | RXF 393 renal 72.8% | SF-268 CNS 82.3% | SF-295 CNS 44.4% | SF-539 CNS 56.7% | UACC-257 melanoma 59.4% | M14 melanoma 66.1%

CN(C)C(=O)SC1=C(c2c(Cl)cccc2Cl)C(=O)c2ccccc21
inactive: NCI-H23 lung 70.6% | NCI-H226 lung 111% | NCI-H322M lung 98.3% | HOP-62 NSCLC 92.2% | A549/ATCC NSCLC 110% | 786-0 renal 71.5% | MDA-MB-231 breast 80.6% | SF-268 CNS 13.3% | SF-295 CNS 103% | SF-539 CNS 91.1% | UACC-257 melanoma 48.8% | M14 melanoma 23.2%
active: HOP-92 NSCLC 3.58% | NCI-H522 lung -74.3% | DU-145 prostate -8.29% | K-562 leukemia -8.92% | MALME-3M melanoma -69.7% | RXF 393 renal -27.5%

CC1OC2CC(=O)OC2C2=C1C(=O)c1c(O)cccc1C2=O (configuration not stated)
active: NCI-H23 lung -89.9% | NCI-H226 lung -80% | NCI-H322M lung -29.1% | HOP-62 NSCLC -88.2% | HOP-92 NSCLC -92% | NCI-H522 lung -89.1% | A549/ATCC NSCLC 2.68% | 786-0 renal -87.9% | COLO 205 colon -87.2% | DU-145 prostate -98.3% | K-562 leukemia -7.94% | MALME-3M melanoma -77.4% | MDA-MB-231 breast -65.9% | RXF 393 renal -96.4% | SF-268 CNS -92.9% | SF-295 CNS -8.69% | SF-539 CNS -89.5% | UACC-257 melanoma -78.5% | M14 melanoma -87.7%

CCC1OC(OC)C=CC1=O (configuration not stated)
inactive: NCI-H23 lung 106% | NCI-H226 lung 103% | NCI-H322M lung 108% | HOP-62 NSCLC 98.2% | HOP-92 NSCLC 90.1% | NCI-H522 lung 95.5% | A549/ATCC NSCLC 102% | 786-0 renal 99.9% | COLO 205 colon 103% | DU-145 prostate 107% | K-562 leukemia 87.2% | MALME-3M melanoma 99.9% | MDA-MB-231 breast 106% | RXF 393 renal 113% | SF-268 CNS 108% | SF-295 CNS 98.1% | SF-539 CNS 101% | UACC-257 melanoma 117% | M14 melanoma 104%

Nc1nc(N)c2c(ccc3c2ccn3Cc2cccc([N+](=O)[O-])c2)n1
active: NCI-H23 lung -74.8% | NCI-H226 lung -86.6% | NCI-H322M lung -91.1% | HOP-62 NSCLC -83.7% | HOP-92 NSCLC -72.1% | NCI-H522 lung -84.3% | A549/ATCC NSCLC -83% | 786-0 renal -89.6% | COLO 205 colon -88.9% | DU-145 prostate -97% | MALME-3M melanoma -82.7% | MDA-MB-231 breast -87.9% | RXF 393 renal -83.6% | SF-268 CNS -78% | SF-295 CNS -93.3% | SF-539 CNS -96.7% | UACC-257 melanoma -78.9% | M14 melanoma -83.2%
inactive: K-562 leukemia 31.8%

CC(=O)C(=Cc1ccc(C=C(C(C)=O)C(C)=O)cc1)C(C)=O
active: NCI-H23 lung 4.19% | NCI-H226 lung -14.5% | NCI-H522 lung -53.9% | 786-0 renal 2.51% | COLO 205 colon -70.9% | K-562 leukemia 2.87% | MALME-3M melanoma -18.6% | MDA-MB-231 breast -3.61% | RXF 393 renal -58.5% | SF-539 CNS -1.57% | M14 melanoma 4.86%
inactive: NCI-H322M lung 102% | HOP-62 NSCLC 83.2% | HOP-92 NSCLC 81.6% | A549/ATCC NSCLC 84.2% | DU-145 prostate 23.6% | SF-268 CNS 19.7% | SF-295 CNS 86.4% | UACC-257 melanoma 19.1%

O=C(CC1(O)C(=O)Nc2c(Cl)ccc(Cl)c21)c1ccc(Cl)cc1Cl (configuration not stated)
inactive: NCI-H23 lung 101% | NCI-H226 lung 97.6% | NCI-H322M lung 108% | HOP-62 NSCLC 70.2% | HOP-92 NSCLC 92.5% | NCI-H522 lung 76.2% | A549/ATCC NSCLC 91.4% | 786-0 renal 102% | COLO 205 colon 97.5% | DU-145 prostate 103% | K-562 leukemia 93.6% | MALME-3M melanoma 100% | MDA-MB-231 breast 109% | RXF 393 renal 94.5% | SF-268 CNS 97.4% | SF-295 CNS 100% | SF-539 CNS 103% | UACC-257 melanoma 78.8% | M14 melanoma 89.2%

O=C(Nc1cccc(Br)c1)Oc1ccc(Cl)c2cccnc12
inactive: NCI-H226 lung 14.5% [100 µM] | NCI-H322M lung 82.3% [100 µM] | HOP-62 NSCLC 31% [100 µM] | HOP-92 NSCLC 40.7% [100 µM] | A549/ATCC NSCLC 23.6% [100 µM] | 786-0 renal 89.3% [100 µM] | DU-145 prostate 42.2% [100 µM] | K-562 leukemia 10.4% [100 µM] | MALME-3M melanoma 27% [100 µM] | MDA-MB-231 breast 20.1% [100 µM] | RXF 393 renal 51.6% [100 µM] | SF-268 CNS 16.4% [100 µM] | SF-295 CNS 12.1% [100 µM]
active: NCI-H23 lung -8.8% [100 µM] | NCI-H522 lung -56.5% [100 µM] | SF-539 CNS 9.36% [100 µM] | UACC-257 melanoma 7.32% [100 µM] | M14 melanoma 8.2% [100 µM]

Nc1ccc(SSc2ccc(N)cc2)cc1
inactive: NCI-H23 lung 89.9% | NCI-H226 lung 103% | NCI-H322M lung 92.5% | HOP-62 NSCLC 114% | HOP-92 NSCLC 103% | NCI-H522 lung 84.1% | A549/ATCC NSCLC 77.7% | 786-0 renal 100% | COLO 205 colon 106% | DU-145 prostate 111% | MALME-3M melanoma 104% | MDA-MB-231 breast 82.4% | RXF 393 renal 108% | SF-268 CNS 106% | SF-295 CNS 82.6% | SF-539 CNS 106% | UACC-257 melanoma 86.1% | M14 melanoma 97.7%
